Potency data for 39 compounds are collected here from PubChem BioAssay AID2530 (National Center for Advancing Translational Sciences (NCATS), 2010).

Records with an inconclusive call do not appear. Where a call stands in place of a potency, no number is given. Active and inactive are the calls of the source. Calls follow the shape of the dose curve; as a rule, active = well fitted inhibition curve with a large enough effect; inconclusive = small, poorly fitted or top-dose-only effect; inactive = flat fitted curve, though single readings scatter.

The assay addresses Luciferin 4-monooxygenase (Photuris pensylvanica) (UniProt Q27757). The experiment in a line: Secondary Assay for Luciferase (Kinase-Glo TM) Inhibition Counterscreen. Summed up:
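Kinase-Glo firefly-type luciferase with 10 uM ATP in 50 mM imidazole pH 7.2, 50 mM KCl, 7 mM MgCl2, 0.01% Tween 20, 0.05% BSA. Luminescence read after 8 min at ambient temperature, normalized to DMSO and 40 uM SIB 1757, then Hill-fitted.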
Potency is read from the fitted curve at half-maximal effect.

Turning to `O=C1c2ccccc2C(=O)N1c1nccs1`, the Potency entry was “inactive”.

In the case of `Cc1ccc(NS(=O)(=O)c2cccc(C(=O)O)c2)cc1C`, the Potency result is “inactive”.

With `Cc1cc2c(s1)c1cnn(Cc3ccccc3F)c(=O)c1n2C`, the Potency entry is “inactive”.

Turning to `O=S1(=O)N=C(Oc2ccccc2Cl)c2ccccc21`, the Potency entry was “inactive”.

Take `Cc1ccc(NS(=O)(=O)c2ccc3c(c2)CCC(C)(C)O3)cc1C`: the Potency entry was “inactive”.

In the case of `Cc1cc(O)c(-c2cc(O)c(C)cc2O)cc1O`, the Potency result is “inactive”.

In the case of `c1ccc2nc(-c3nc4ccccc4[nH]3)ccc2c1`, the Potency is 5.8 µM (active).

Take `Cc1ccc(NS(=O)(=O)c2cccc(Cl)c2)cc1C`: the Potency entry is “inactive”.

With `CCOC(=O)C(C(C)=O)c1c(Br)c(O)c(O)c2c(C(=O)c3ccc(C)cc3)coc12` (centres undefined), the Potency result is “inactive”.

On to `O=C(Nc1cccc(O)c1)C(=O)Nc1ccccn1`, for which the Potency is 20.6 µM (active).

On to `CC(=O)N(C1=C(Cl)C(=O)c2ccccc2C1=O)c1ccc(C(=O)O)cc1`, for which the Potency result is “inactive”.

Take `CN1CCc2cccc3c2C1Cc1ccc(O)c(O)c1-3` (centres undefined): the Potency result is “inactive”.

For `Cc1ccc(C(=O)/C=C/C(=O)c2ccc(C)cc2)cc1`, the Potency entry is “inactive”.

Turning to `O=C1c2ccccc2-c2nnc(-c3ccccc3)cc21`, the Potency is 4.11 µM (active).

For `O=C1CCc2cc(S(=O)(=O)Nc3ccccn3)ccc2N1`, the Potency result is “inactive”.

As for `Cc1ccc(NS(=O)(=O)c2cc3c(cc2C)NC(=O)CO3)cc1C`, the Potency entry was “inactive”.

As for `Cc1ccc(S(=O)(=O)/N=C2/C=C(Sc3ncn[nH]3)C(=O)c3ccccc32)c(C)c1`, the Potency result is “inactive”.

For `Cc1occc1C(=O)O/N=C(\N)c1ccccc1`, the Potency is 6.51 µM (active).

Regarding `COc1cccc(N2C(=O)c3ccccc3C2=O)c1`, the Potency result was “inactive”.

As to `COc1ccc(-c2cc3nc(C)n(N)c(=O)c3s2)cc1`, the Potency is 2.31 µM (active).

Turning to `Brc1ccc(N=Nc2ccc3ccccc3n2)cc1`, the Potency was 7.3 µM (active).

On to `Cc1ccnc(NC(=O)c2ccc3c(c2)OCO3)c1`, for which the Potency is 11.6 µM (active).

In the case of `COc1ccc(NS(=O)(=O)c2ccc3c(c2)CCC(=O)N3)cc1`, the Potency entry is “inactive”.

Consider `COc1ccc(N=Nc2n(C)c3ccccc3[n+]2C)cc1`, for which the Potency was 10.3 µM (active).

Consider `Cc1ccc(NS(=O)(=O)c2ccc(-c3ccccc3)cc2)cc1C`, for which the Potency entry is “inactive”.

Turning to `O=C1c2ccccc2C(=O)N1c1cccc2cnccc12`, the Potency entry was “inactive”.

With `COc1ccc(N2C(=O)c3ccccc3C2=O)cc1`, the Potency result was “inactive”.

Regarding `O=S1(=O)N=C(Oc2ccccc2)c2ccccc21`, the Potency result was “inactive”.

Turning to `Cc1cccc(NS(=O)(=O)c2ccc3c(c2)CCC(=O)N3)c1`, the Potency entry is “inactive”.

Consider `CC[n+]1c(C)sc2sc3ccccc3c21`, for which the Potency result was “inactive”.

As for `O=C1c2ccccc2C(=O)N1c1ccc2ccccc2n1`, the Potency entry is “inactive”.

In the case of `Nc1ncnc2c1ncn2C1OC(COP(=O)(O)O)C(O)C1O` (centres undefined), the Potency was 4.61 µM (active).

Turning to `COc1ccccc1OC1=NS(=O)(=O)c2ccccc21`, the Potency entry is “inactive”.

Take `COc1cccc(OC2=NS(=O)(=O)c3ccccc32)c1`: the Potency result is “inactive”.

As to `O=C1CCc2cc(S(=O)(=O)Nc3ccc4c(c3)OCCO4)ccc2N1`, the Potency entry was “inactive”.

Regarding `O=c1c2ccccc2cnn1-c1nc2ccccc2[nH]1`, the Potency is 2.59 µM (active).

As for `Cc1ccc2c(c1)c1ccc3c(c1n2C)C(=O)C=CC3=O`, the Potency entry was “inactive”.

Regarding `O=C1CCc2cc(S(=O)(=O)Nc3ccc4ccccc4c3)ccc2N1`, the Potency entry is “inactive”.

As to `O=C1c2ccccc2C(=O)N1c1cccc2ccncc12`, the Potency entry was “inactive”.
